# Source: PubChem BioAssay
# Calls of active or inactive are those of the source.
# Assays:
# [1] = optical density shifts of acrAB sulA E. coli – strain DRC41, OD650, 48 h, E. coli filamentation inducer project, primary screen (AID 1152); settings: higher = more signal, called active from +8 up or from −8 down;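 also: E. coli MC1000 strain DRC41 lacking acrAB efflux pump and sulA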
# [2] = probe aLefty1 binding on compound microarray – biochemical, small-molecule microarray, 635/667 nm fluorescence, primary screen (AID 1153); settings: higher = more signal;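 also: score merges spot fluorescence with signal-to-noise ratio from the scanned slide images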
# [3] = plasmodial surface anion channel blockers, osmotic lysis – cell-based, P. falciparum Indochina, OD700, 1 h, primary screen (AID 1154); settings: P. falciparum Indochina infected RBC osmotic lysis, higher = more signal, called active from +8 up or from −8 down
# [4] = plasmodial surface anion channel blockers, osmotic lysis – cell-based, P. falciparum Indochina, OD700, 2 h, primary screen (AID 1155);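 also: lysis reports solute entry through the parasite surface anion channel PSAC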; settings: P. falciparum Indochina infected erythrocytes, higher = more signal, called active from +8 up or from −8 down
# [5] = changes in parasitized red cell lysis, either direction – P. falciparum Indochina, OD700, 3 h, PSAC antagonist project, primary screen (AID 1156); settings: P. falciparum-infected erythrocytes, osmotic lysis, higher = more signal, called active from +8 up or from −8 down
# [6] = plasmodial surface anion channel blockers, osmotic lysis – cell-based, P. falciparum Indochina, OD700, 18 h, primary screen (AID 1157); settings: P. falciparum Indochina infected erythrocytes, osmotic lysis OD700, 18 h; higher = more signal, called active from +8 up or from −8 down
# [7] = S6 kinase pathway phospho-S6 level changes – cell-based, A549, cytoblot, luminescence, serum-stimulated, primary screen (AID 1158); settings: 5 h, higher = more signal;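 also: serum-stimulated A549 lung adenocarcinoma cells; signal is phosphorylated S6 detected by cytoblot immunostaining with HRP secondary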
# [8] = molecular target: NADPH oxidase 2 (Homo sapiens) (UniProt P04839); assay: compounds shifting NOX2 Amplex Red fluorescence – cell-based, HEK293-NOX2, PMA-stimulated, NOX inhibitor project, primary screen (AID 1159); settings: 45 min, higher = more signal, called active from +8 up or from −8 down; also: test concentration not given here
# NADPH oxidase 2 (Homo sapiens), sequence (P04839 whole entry, looked up): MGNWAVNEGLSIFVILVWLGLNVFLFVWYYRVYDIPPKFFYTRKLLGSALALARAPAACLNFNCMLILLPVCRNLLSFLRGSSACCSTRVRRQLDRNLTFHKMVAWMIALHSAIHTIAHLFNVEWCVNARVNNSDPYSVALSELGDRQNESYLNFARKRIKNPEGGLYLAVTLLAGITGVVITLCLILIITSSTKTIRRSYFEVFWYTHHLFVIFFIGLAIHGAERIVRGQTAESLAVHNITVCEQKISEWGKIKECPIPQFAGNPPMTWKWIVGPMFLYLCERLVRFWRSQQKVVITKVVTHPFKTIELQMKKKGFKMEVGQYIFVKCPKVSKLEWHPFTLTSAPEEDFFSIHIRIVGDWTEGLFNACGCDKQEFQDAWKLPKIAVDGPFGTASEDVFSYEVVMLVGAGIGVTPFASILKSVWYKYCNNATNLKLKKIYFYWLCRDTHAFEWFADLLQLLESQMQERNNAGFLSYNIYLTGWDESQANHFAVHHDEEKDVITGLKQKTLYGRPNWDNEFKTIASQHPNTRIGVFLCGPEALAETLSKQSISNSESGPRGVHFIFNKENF
# [9] = molecular target: NADPH oxidase 4 (Homo sapiens) (UniProt Q9NPH5); assay: compounds shifting NOX4 Amplex Red fluorescence – cell-based, HEK293-NOX4, tetracycline-induced, NOX inhibitor project, primary screen (AID 1160); settings: HEK293-NOX4, Amplex Red H2O2 fluorescence, 45 min; higher = more signal, called active from +8 up or from −8 down
# NADPH oxidase 4 (Homo sapiens), sequence (Q9NPH5 whole entry, looked up): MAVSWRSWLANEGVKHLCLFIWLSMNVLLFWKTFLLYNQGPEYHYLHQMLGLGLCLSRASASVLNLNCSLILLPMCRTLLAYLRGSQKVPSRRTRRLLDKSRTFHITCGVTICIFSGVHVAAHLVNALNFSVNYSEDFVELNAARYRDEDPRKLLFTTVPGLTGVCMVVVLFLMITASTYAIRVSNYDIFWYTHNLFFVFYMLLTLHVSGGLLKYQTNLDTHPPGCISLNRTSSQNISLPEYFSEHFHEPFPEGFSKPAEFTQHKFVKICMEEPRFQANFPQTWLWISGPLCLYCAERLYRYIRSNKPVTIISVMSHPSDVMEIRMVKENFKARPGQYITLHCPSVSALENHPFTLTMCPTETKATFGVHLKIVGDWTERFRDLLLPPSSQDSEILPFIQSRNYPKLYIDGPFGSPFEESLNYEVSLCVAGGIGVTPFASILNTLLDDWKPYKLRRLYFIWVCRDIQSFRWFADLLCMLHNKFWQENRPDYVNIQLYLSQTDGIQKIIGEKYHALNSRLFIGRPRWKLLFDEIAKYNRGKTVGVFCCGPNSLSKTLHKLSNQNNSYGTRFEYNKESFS
# [10] = molecular target: NADPH oxidase 5 (Homo sapiens) (UniProt Q96PH1); assay: compounds shifting NOX5 Amplex Red fluorescence – cell-based, HEK293-NOX5, NOX inhibitor project, primary screen (AID 1161); settings: HEK293-NOX5, ionomycin, 45 min, higher = more signal
# NADPH oxidase 5 (Homo sapiens), sequence (Q96PH1 whole entry, looked up): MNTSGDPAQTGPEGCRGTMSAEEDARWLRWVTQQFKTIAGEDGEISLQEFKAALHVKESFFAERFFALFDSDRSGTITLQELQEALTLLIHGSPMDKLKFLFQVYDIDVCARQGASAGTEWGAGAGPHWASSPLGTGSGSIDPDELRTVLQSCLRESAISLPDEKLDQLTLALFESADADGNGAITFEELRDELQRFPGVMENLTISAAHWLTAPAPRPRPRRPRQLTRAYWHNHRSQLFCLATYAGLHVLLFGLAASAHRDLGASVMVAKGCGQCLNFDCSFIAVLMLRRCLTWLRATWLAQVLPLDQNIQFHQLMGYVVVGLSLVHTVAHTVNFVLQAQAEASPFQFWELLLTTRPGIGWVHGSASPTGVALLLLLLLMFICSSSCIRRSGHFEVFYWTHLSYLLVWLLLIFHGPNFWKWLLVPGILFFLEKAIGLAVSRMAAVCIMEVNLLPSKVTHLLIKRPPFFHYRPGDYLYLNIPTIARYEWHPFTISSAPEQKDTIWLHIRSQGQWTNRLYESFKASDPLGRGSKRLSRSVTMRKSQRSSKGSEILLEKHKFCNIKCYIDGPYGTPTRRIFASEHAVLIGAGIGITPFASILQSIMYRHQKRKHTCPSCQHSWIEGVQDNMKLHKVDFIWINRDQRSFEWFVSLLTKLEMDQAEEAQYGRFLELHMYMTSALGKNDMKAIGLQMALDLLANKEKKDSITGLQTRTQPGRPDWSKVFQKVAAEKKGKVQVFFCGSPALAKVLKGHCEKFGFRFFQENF
# [11] = compound effects on lung adenocarcinoma cell viability – A549, calcein-AM fluorescence, 48 h, basal, profiling panel (AID 1162); settings: higher = more signal; also: test concentration not given here
# [12] = compound effects on differentiated 3T3-L1 adipocyte viability – cell-based, 3T3-L1 adipocytes, calcein-AM fluorescence, 48 h, basal, profiling panel (AID 1163); settings: 3T3-L1 adipocytes viability, higher = more signal; also: test concentration not given here
# [13] = compound effects on hepatocellular carcinoma cell viability – HepG2, calcein-AM fluorescence, 48 h, basal, profiling panel (AID 1164); settings: higher = more signal; also: test concentration not given here
# [14] = compound effects on multiple myeloma cell viability – MM1S, calcein-AM fluorescence, 48 h, basal, profiling panel (AID 1165); settings: higher = more signal;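 also: viability of MM1S multiple myeloma cells under basal unstimulated conditions; test concentration not given here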
# [15] = calcein-AM signal in unstimulated myeloma cells – cell-based, calcein-AM fluorescence, 48 h, PK04 Diversity Set, profiling panel (AID 1166); settings: RPMI8226 myeloma viability, higher = more signal;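 also: cells grown under basal conditions without added stimulus; test concentration not given here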
# [16] = JC-1 mitochondrial signal, unstimulated HepG2 cells – cell-based, JC-1 fluorescence, 24 h, 100 nL compound, profiling panel (AID 1167); settings: HepG2 mitochondrial potential, higher = more signal; also: test concentration not given here
# [17] = JC-1 mitochondrial signal, unstimulated adipocytes – cell-based, JC-1 fluorescence, 3T3-L1 adipocytes, 24 h, 100 nL compound, profiling panel (AID 1168); settings: JC-1 mitochondrial fluorescence, higher = more signal, called active from +8 up or from −8 down; also: test concentration not given here
# [18] = JC-1 mitochondrial signal, unstimulated myeloma cells – cell-based, JC-1 fluorescence, RPMI8226, 24 h, 100 nL compound, profiling panel (AID 1169); settings: JC-1 mitochondrial potential fluorescence, higher = more signal; also: test concentration not given here
# [19] = JC-1 mitochondrial signal, unstimulated MM1S myeloma – cell-based, JC-1 fluorescence, 24 h, 100 nL compound, profiling panel (AID 1170); settings: MM1S mitochondrial potential, higher = more signal; also: test concentration not given here
# [20] = resazurin metabolic signal in A549 cells – cell-based, resazurin fluorescence, 24 h, PK04 Diversity Set, profiling panel (AID 1171); settings: A549 viability, higher = more signal, called active from +8 up or from −8 down; also: test concentration not given here
Structure (SMILES),z-score [1],composite z-score [2],z-score [3],z-score [4],z-score [5],z-score [6],z-score [7],z-score [8],z-score [9],z-score [10],z-score [11],z-score [12],z-score [13],z-score [14],z-score [15],z-score [16],z-score [17],z-score [18],z-score [19],z-score [20]
CCCC=C(CCC)[C@@H](NS(=O)(=O)c1cccc2cccnc12)c1ccc(C(=O)OC)cc1,-1.2 (inactive),0.968,-0.643 (inactive),-0.299 (inactive),-0.722 (inactive),-1.19 (inactive),0.393,0.0603 (inactive),0.212 (inactive),2,-1.76,-0.0806,-1.38,0.131,-0.0956,-1.52,-0.553 (inactive),0.907,-1.13,0.174 (inactive)
O=C1NC(=O)C2C1C=CC(C(O)c1ccc(-c3ccccc3)s1)N2Nc1ccccn1 (stereo not given),-0.513 (inactive),0.114,2.41 (inactive),1.14 (inactive),0.216 (inactive),1.02 (inactive),-0.697,-1.09 (inactive),-2.3 (inactive),-1.44,-0.275,-0.456,-0.538,-0.0747,-0.642,-1.85,-0.544 (inactive),-0.115,-0.371,-0.842 (inactive)
CN(C)CCCN1C(=O)[C@@]2(Cc3ccccc31)c1ccccc1C(=O)N(Cc1ccccc1)[C@H]2c1ccc(CO)cc1,0.0234 (inactive),-0.193,-0.0561 (inactive),-0.952 (inactive),0.182 (inactive),-1.33 (inactive),2.05,-2.34 (inactive),-2.82 (inactive),-2.96,0.483,1.16,0.128,0.38,-2.79,0.343,-0.407 (inactive),-0.484,-1.28,0.726 (inactive)
O=[N+]([O-])c1ccc(C[n+]2ccc(-c3ccc(CO)cc3)cc2)o1,-1.32 (inactive),-0.0764,1.34 (inactive),0.199 (inactive),0.495 (inactive),-0.139 (inactive),-0.103,0.0654 (inactive),-0.765 (inactive),-3.73,0.0994,0.511,-1.19,0.266,-1.19,-1.48,-0.886 (inactive),0.187,-0.425,-0.335 (inactive)
CCCC=C(CCC)[C@@H](NS(=O)(=O)c1ccccc1)c1ccc(C(F)(F)F)cc1,-1.51 (inactive),0.775,4.38 (inactive),1.07 (inactive),0.482 (inactive),0.983 (inactive),-0.0787,-0.818 (inactive),-1.19 (inactive),2.67,-2.27,-0.287,-2.34,-2.55,-4.06,-3.56,-0.634 (inactive),-0.981,-2.47,-0.795 (inactive)
COC(=O)[C@@]1(Cc2ccccc2)[C@H]2c3cc(C(=O)N4CCCC4)n(Cc4ccccc4)c3C[C@H]2CN1C(=O)c1ccccc1,-1.83 (inactive),0.128,3.6 (inactive),0.945 (inactive),0.365 (inactive),1.03 (inactive),-0.276,-0.218 (inactive),-0.0718 (inactive),-1.23,-1.39,0.988,-0.0065,-2.96,-4.64,0.106,-1.74 (inactive),-0.737,-0.777,-3.12 (inactive)
O=C1C2C=CC(C(O)c3cccc4ccccc34)N(Nc3ccccc3)C2C(=O)N1c1ccccc1 (stereo not given),-0.692 (inactive),0.528,8.49 (active),2.06 (inactive),0.214 (inactive),1.41 (inactive),-0.594,-0.627 (inactive),-3.83 (inactive),-3.17,0.112,-1.54,0.22,-0.624,-1.52,-1.09,-0.209 (inactive),-0.408,-0.318,-0.854 (inactive)
COc1cc(C(O)C2C=CC3C(=O)N(C)C(=O)C3N2NC(=O)OC(C)(C)C)cc(OC)c1OC (stereo not given),-1.47 (inactive),0.733,-0.249 (inactive),1 (inactive),-0.226 (inactive),1.12 (inactive),-1.27,-0.231 (inactive),-0.726 (inactive),-1.48,-1.58,-0.785,-0.884,-2.19,-0.907,-1.66,-0.321 (inactive),-0.872,0.415,-0.679 (inactive)
COc1ccc(CCNC(=O)[C@@H]2c3ccccc3C(=O)N(Cc3ccccc3C(F)(F)F)[C@H]2c2ccc(CO)cc2)cc1,0.163 (inactive),-0.144,3.68 (inactive),0.252 (inactive),1.73 (inactive),0.694 (inactive),-0.366,-0.536 (inactive),-2.38 (inactive),-3.69,0.0059,-0.513,0.106,-0.601,-0.0978,1.2,0.996 (inactive),-0.667,0.00958,2.22 (inactive)
[N-]=[N+]=NCc1ccccc1[C@H]1OC(c2ccc(OCCCO)cc2)=N[C@@]1(Cc1ccccc1N=[N+]=[N-])C(=O)N1CCCCC1,0.369 (inactive),0.72,27.7 (active),21.4 (active),2.7 (inactive),4.56 (inactive),-0.0152,-2.52 (inactive),0.328 (inactive),-0.575,-0.457,-0.5,-0.536,-2.14,-2.79,1.06,0.0871 (inactive),-0.978,-1.76,-0.409 (inactive)
CN(C)C(=O)[C@@]1(CCC(=O)OC(C)(C)C)N=C(c2ccc(OCCCO)cc2)O[C@H]1c1ccccc1N=[N+]=[N-],0.0366 (inactive),0.646,32.9 (active),32.2 (active),1.78 (inactive),3.02 (inactive),-0.192,-3.57 (inactive),0.0136 (inactive),-1.97,0.186,0.727,-0.34,-0.956,0.0691,1.45,-0.371 (inactive),-0.432,-0.0283,0.966 (inactive)
CN(C)C(=O)[C@@]1(CCS(=O)(=O)c2ccccc2)N=C(c2ccc(OCCCO)cc2)O[C@H]1c1ccccc1CN=[N+]=[N-],1.1 (inactive),0.375,24 (active),4.2 (inactive),0.344 (inactive),-0.48 (inactive),1.12,-1.49 (inactive),0.083 (inactive),-0.558,1.29,0.828,-0.294,-0.582,-0.314,0.548,-0.264 (inactive),-0.114,-1.31,0.712 (inactive)
C=CCOC(=O)[C@H]1[C@@H]2C(=O)O[C@@H](c3ccccc3)[C@@H](c3ccccc3)N2[C@@H](c2ccc(OCCOC(=O)[C@H]3C[C@H]4C(=O)N[C@@H](CCCCN(C)C)C(=O)N4[C@H]3c3ccc(O)cc3)cc2)[C@]12C(=O)Nc1ccccc12,-0.558 (inactive),1.13,-0.862 (inactive),0.332 (inactive),3.2 (inactive),0.522 (inactive),-0.259,2.21 (inactive),1.05 (inactive),0.576,-0.514,1.04,-0.434,-1.54,-0.0817,-1.63,0.665 (inactive),-0.838,-0.391,0.232 (inactive)
COc1cc2c(cc1OC)CN(C(=O)[C@@H]1[C@H]3C(=O)O[C@H](c4ccccc4)[C@H](c4ccccc4)N3[C@H](c3ccc(O)cc3)[C@@]13C(=O)Nc1ccc(C#CCNC(N)=O)cc13)CC2,0.108 (inactive),0.231,1.1 (inactive),0.218 (inactive),-0.83 (inactive),-0.0717 (inactive),-0.419,0.842 (inactive),0.157 (inactive),0.432,0.434,0.0878,-0.659,0.454,-0.375,-1.55,-0.628 (inactive),-0.0414,-0.375,0.795 (inactive)
CC1CC/C=C\[C@H]2OC34C=CCN(c5ccc(Cl)cc5)C(=O)[C@H]3N(C(CO)C(C)C)C(=O)[C@]4(C)C2C(=O)O1 (stereo not given in full),-0.397 (inactive),0.188,2.3 (inactive),0.798 (inactive),0.647 (inactive),0.647 (inactive),-0.631,1.86 (inactive),-0.264 (inactive),2.39,0.109,-1.06,0.453,0.955,-0.105,-0.174,-0.21 (inactive),-0.362,0.00224,-0.392 (inactive)
O=C1O[C@H](c2ccccc2)[C@H](c2ccccc2)N2[C@H]1[C@@H](C(=O)N1CCCCCCC1)[C@]1(C(=O)Nc3ccc(C#CCCO)cc31)[C@H]2c1ccc(OCCO)cc1,0.543 (inactive),3.09,10.3 (active),2.04 (inactive),1.21 (inactive),1.02 (inactive),0.456,1.11 (inactive),0.597 (inactive),1.25,-0.84,0.162,0.409,-0.276,-0.105,-0.0749,-0.962 (inactive),-0.737,-0.919,1.93 (inactive)
COC(=O)[C@@]1(Cc2ccc(OC)cc2)[C@H]2c3cc(C(=O)N(C)C)n(CCF)c3C[C@H]2CN1C(=O)c1ccccc1,-0.55 (inactive),0.624,1.81 (inactive),0.847 (inactive),0.865 (inactive),1.06 (inactive),-0.132,0.605 (inactive),2.58 (inactive),0.602,-0.444,-0.228,-0.0897,0.841,-0.111,1.49,0.454 (inactive),-0.339,-1.55,-0.391 (inactive)
[N-]=[N+]=Nc1ccccc1[C@H]1OC(c2ccc(OCCCO)cc2)=N[C@@]1(Cc1ccccc1)C(=O)NCc1ccccc1,1.74 (inactive),0.512,33.5 (active),26.9 (active),1.22 (inactive),2.33 (inactive),2.03,-2.35 (inactive),-0.275 (inactive),-1.3,-1.16,0.491,-1.07,-1.04,-3.84,0.671,-1.17 (inactive),-1.16,-2.17,-1.56 (inactive)
